Experimental data as given in PubChem BioAssay (EPA / NIEHS).
Records with an inconclusive call do not appear. Activity calls are given as the source filed them. The calls were made as follows: active = hit-call score of the fitted dose curve at least 0.9, where 1 is the maximum; inconclusive = response in the unintended direction; inactive = score below 0.9.

The compounds below were run on glucuronosyltransferase (UGT1A1), UGT1A1 (gene 54658) (assay: CLD_UGT1A1_24hr: CellzDirect (CLD) Gene Expression Assay for glucuronosyltransferase (UGT1A1) at 24 hours (AID 2283696)).
Experimental: CLD_24hr is a cell-based, multiplexed-readout assay that uses hepatocyte, a human liver primary cell, with measurements taken at 24 hours after chemical dosing in a 96-well plate.CLD_UGT1A1_24hr is one of 16 assay component(s) measured or calculated from the CLD_24hr assay. It is designed to make measurements of mRNA induction, a form of inducible reporter, as detected with chemiluminescence signals by Quantitative Nuclease Protection Assay (qNPA) technology.Data from the assay component CLD_UGT1A1_24hr was analyzed at the endpoint, CLD_UGT1A1_24hr, in the positive analysis fitting direction relative to DMSO as the negative control and baseline of activity. Using a type of inducible reporter, gain-of-signal activity can be used to understand changes in the reporter gene as they relate to the gene UGT1A1. Furthermore, this assay endpoint can be referred to as a primary readout. To generalize the intended target to other relatable targets, this assay endpoint is annotated to the transferase intended target family, where subfamily is glucuronosyltransferase.
Human hepatocyte cultures were treated daily for two consecutive days with fresh dosing solutions containing appropriate concentrations of the 320 ToxCast chemicals (chemical identities were blinded to CellzDirect and other ToxCast collaborators), vehicle control (0.2% DMSO), and positive control inducers as summarized in Table 1. Due to the large number of treatment groups and chemicals examined, the ToxCast chemicals were divided into two groups (spanning two independent cultures of hepatocytes from separate donor preparations (Hu778: ToxCast plates 1 and 2; Hu776: ToxCast plates 3 and 4). Each preparation of human hepatocyte cultures was treated with respective vehicle control, medium only control, set of six positive controls/reference chemicals for the five hepatic receptor pathways, and a subset of eight of the ToxCast chemicals (indoxacarb, pyrithiobac-sodium, norflurazon, cyhalofop-butyl, methomyl, thiram, acetochlor, and propiconazole). These replicate data, coupled with internal replicates designed within the blinded ToxCast chemical library, provided additional data to evaluate interindividual differences between hepatocyte preparations and their potential impact on chemical profiles.Cell morphology and integrity were evaluated using phase-contrast microscopy as an indicator of hepatocyte cell health (Tyson & Green, 1987). Cultures for each treatment group (i.e., media, vehicle [0.2% DMSO], positive control inducers [multiple concentrations], and the ToxCast chemicals [multiple concentrations]) were observed and cell morphology was assessed relative to vehicle control cultures at each harvest time point (0, 6, 24, or 48 h). […] Images were evaluated at the conclusion of the study to assess changes in cell integrity and account for the effects of chemical exposure on uncharacteristic changes in concentration-dependent gene expression profiles. The results from these determinations of apparent cytotoxicity were annotated (yes/no) alongside the corresponding qNPA data for reference.At the conclusion of each treatment period, hepatocyte cultures (96-well) were washed with 1 volume of HBSS, lysed by addition of 25 ul ArrayPlate lysis buffer (HTG, Tucson, AZ), and 70 ul/well of Denaturation Oil, denatured by incubation at 95C for 10 min, and frozen at approximately -70C until analysis by nuclease protection assay (qNPA) (Roberts et al., 2007). For qNPA analysis, cell lysates were thawed at 50C for approximately 30 min, qNPA probes were added, and samples were incubated at 95C for 10 min to begin the detection process by denaturing the target RNA, dissociating the duplexes and secondary structure hybridization. At the conclusion of the hybridization period, S1 nuclease reagent was added to each sample to digest all nonprotected nucleotides at 50C for 60-90 min. […]

Row | Compound | outcome | AC50
1 | CC1(C)CCC(=Cc2ccc(Cl)cc2)C1(O)Cn1cncn1 (stereo not given) | inactive | 
2 | COCC(=O)N(c1c(C)cccc1C)C(C)C(=O)OC (stereo not given) | inactive | 
3 | CCOc1cc(C(C)(C)C)ccc1C1COC(c2c(F)cccc2F)=N1 (stereo not given) | inactive | 
4 | COCC(C)N(C(=O)CCl)c1c(C)csc1C (stereo not given) | inactive | 
5 | CCOP(=O)(OCC)Oc1nc(Cl)c(Cl)cc1Cl | inactive | 
6 | CC(C)(C)C(=O)C(Oc1ccc(Cl)cc1)n1cncn1 (stereo not given) | inactive | 
7 | CCCN(CC)CC1COC2(CCC(C(C)(C)C)CC2)O1 (stereo not given) | inactive | 
8 | CNC(=O)N(C)c1nnc(C(C)(C)C)s1 | inactive | 
9 | CCCCC(O)(Cn1cncn1)c1ccc(Cl)cc1Cl (stereo not given) | inactive | 
10 | COC(=O)N(C(=O)N1CO[C@@]2(C(=O)OC)Cc3cc(Cl)ccc3C2=N1)c1ccc(OC(F)(F)F)cc1 | inactive | 
11 | CC(C)N1C(=O)c2ccccc2NS1(=O)=O | inactive | 
12 | CCCCOCN(C(=O)CCl)c1c(CC)cccc1CC | inactive | 
13 | Cc1cnc(C2=NC(C)(C(C)C)C(=O)N2)c(C(=O)O)c1 (stereo not given) | inactive | 
14 | Cc1cc(C)nc(Nc2ccccc2)n1 | inactive | 
15 | CC1(C)C(C=C(Cl)Cl)C1C(=O)OC(C#N)c1cccc(Oc2ccccc2)c1 (stereo not given) |  | 6.01 µM (active)
16 | CCOP(=S)(OCC)Oc1nc(Cl)n(C(C)C)n1 |  | 0.652 µM (active)
17 | Nc1c(Cl)c(F)nc(OCC(=O)O)c1Cl | inactive | 
18 | C=CCOC(=O)C(C)(C)OC(=O)c1cc(-n2c(=O)cc(C(F)(F)F)n(C)c2=O)ccc1Cl | inactive | 
19 | CCOC(=O)C(C)OC(=O)c1cc(Oc2ccc(C(F)(F)F)cc2Cl)ccc1[N+](=O)[O-] (stereo not given) |  | 2.46 µM (active)
20 | CC(C)Oc1cccc(NC(=O)c2ccccc2C(F)(F)F)c1 | inactive | 

Row | Compound | outcome | AC50
21 | COC(=O)NC(=S)Nc1ccccc1NC(=S)NC(=O)OC | inactive | 
22 | COc1ccc(-c2ccccc2)cc1NNC(=O)OC(C)C | inactive | 
23 | COc1cc(Cl)c(OC)cc1Cl | inactive | 
24 | COP(=S)(OC)Oc1ccc([N+](=O)[O-])c(C)c1 | inactive | 
25 | COC(=O)NS(=O)(=O)c1ccc(N)cc1 | inactive | 
26 | O=P(O)(O)CCCl | inactive | 
27 | COP(=S)(OC)SCn1nnc2ccccc2c1=O |  | 9.43 µM (active)
28 | CS(=O)(=O)c1cc(C(F)(F)F)ccc1C(=O)c1cnoc1C1CC1 | inactive | 
29 | Nc1c(Cl)c(Cl)nc(C(=O)O)c1Cl | inactive | 
30 | COCc1cnc(C2=NC(C)(C(C)C)C(=O)N2)c(C(=O)O)c1 (stereo not given) | inactive | 
31 | CC(C)N1C(=O)N(c2ccccc2)CSC1=NC(C)(C)C | inactive | 
32 | CN=C=S | inactive | 
33 | OC(c1ccc(Cl)cc1)(c1ccc(Cl)cc1)C(Cl)(Cl)Cl | inactive | 
34 | CSC(=O)c1c(C(F)F)nc(C(F)(F)F)c(C(=O)SC)c1CC(C)C | inactive | 
35 | CC(C)C1(C)N=C(c2ncccc2C(=O)O)NC1=O (stereo not given) | inactive | 
36 | CC(C)=CC1C(C(=O)OCc2coc(Cc3ccccc3)c2)C1(C)C (stereo not given) | inactive | 
37 | CC1(C)CON(Cc2ccccc2Cl)C1=O | inactive | 
38 | O=C(O)c1c(Cl)ccc2cc(Cl)cnc12 | inactive | 
39 | CC(C)NC(=O)N1CC(=O)N(c2cc(Cl)cc(Cl)c2)C1=O | inactive | 
40 | CNC(=O)Oc1cccc2ccccc12 | inactive | 
